According to PubChem BioAssay AID1159580 (chemical genetic matrix, 2015):
Among all 5,500 compounds or so, about 2,000 (36%) were called active. Roughly 18% stayed inconclusive and do not appear here. Rule as the data show it: active = normalized growth mostly below about 0.91 (no sharp cut-off); inconclusive = no clear call, values can overlap the other calls; inactive = mostly above about 0.92. The list shows a part of the results.

Assay: chemical genetic growth profiling, strain panel (AID 1159580);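 also: tested at 20 µM; growth read once vehicle control cultures reached saturation at 30 °C; 1 = growth at the plate median or of vehicle wells; lower values mean less growth of the strain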
Details: S. cerevisiae deletion strains, growth OD

Measured: normalized growth

COc1ccc(Oc2cc(C)nc3ccccc23)cc1
inactive: locus YAL013W, strain DEP1, stronger effect = lower value 1.01 | locus YBR229C, strain ROT2, stronger effect = lower value 1 | locus YDL101C, strain DUN1, stronger effect = lower value 1.02 | locus YDL134C, strain PPH21, stronger effect = lower value 0.989 | locus YDR150W, strain NUM1, stronger effect = lower value 1.02 | locus YGR078C, strain PAC10, stronger effect = lower value 1.01 | locus YHR087W, strain rtc3, stronger effect = lower value 0.999 | locus YJR043C, strain POL32, stronger effect = lower value 1 | locus YJR075W, strain HOC1, stronger effect = lower value 1.02 | locus YLR058C, strain SHM2 (second series), stronger effect = lower value 1 | locus YML094W, strain GIM5, stronger effect = lower value 0.941 | locus YMR219W, strain ESC1, stronger effect = lower value 1.01 | locus YMR263W, strain SAP30, stronger effect = lower value 1.02 | locus YNL153C, strain GIM3, stronger effect = lower value 0.991 | locus YNL298W, strain CLA4 (second series), stronger effect = lower value 0.876 | locus YNL322C, strain KRE1, stronger effect = lower value 1.01 | locus YNR030W, strain Alg12, stronger effect = lower value 0.967 | locus YPL055C, strain LGE1, stronger effect = lower value 1.02
active: locus YEL061C, strain CIN8, stronger effect = lower value 0.884 | locus YHR030C, strain SLT2, stronger effect = lower value 0.269 | locus YKL190W, strain CNB1, stronger effect = lower value 0.906 | locus YLR039C, strain RIC1, stronger effect = lower value 0.606 | locus YLR085C, strain ARP6, stronger effect = lower value 0.527 | locus YLR262C, strain YPT6, stronger effect = lower value 0.701 | locus YPL241C, strain CIN2, stronger effect = lower value 0.845 | locus YPR135W, strain CTF4, stronger effect = lower value 0.397
